Assay results published in PubChem BioAssay (NCI).
The panel holds about 79,000 compounds, 15% with a hit somewhere; the sample as a whole holds those more often. Unmarked numbers belong to inactive results. The source made the active and inactive calls. Rule as the data show it: active = growth inhibition above about 70%; inactive = the rest.

Tests used:
[1] = NCI Yeast Anticancer Drug Screen. Data for the rad50 strain (AID 155);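 also: 0% = growth of vehicle-only cultures of the same strain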; details: S. cerevisiae rad50 strain growth inhibition; at 50.0 µM; hits give high values
Method in brief: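 A DNA repair-deficient yeast mutant serves as the test organism; compound-induced growth inhibition is calculated against vehicle-treated cells.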

[2] = NCI Yeast Anticancer Drug Screen. Data for the mec2-1 strain (AID 157); details: S. cerevisiae mec2-1 strain, at 50.0 µM, hits give high values
Method in brief: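 Using mec2-1 yeast: add compound, measure growth, express inhibition versus vehicle-treated cultures.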

[3] = NCI Yeast Anticancer Drug Screen. Data for the sgs1 mgt1 strain (AID 161);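 also: 0% = growth of cultures given vehicle only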; details: S. cerevisiae sgs1 mgt1 strain, at 50.0 µM, hits give high values
Method in brief: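 Percent growth inhibition was derived by comparing compound-exposed mutant yeast with vehicle-exposed cultures. The strain carries alterations in DNA damage repair.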

[4] = NCI Yeast Anticancer Drug Screen. Data for the cln2 rad14 strain (AID 165);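 also: 0% = growth equal to vehicle treated cultures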; details: S. cerevisiae cln2 rad14 strain, at 50.0 µM, hits give high values
Method in brief: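 Yeast strain cln2 rad14, bearing defects in cell cycle control and DNA repair, serves as the test system; values reflect growth inhibition compared with vehicle.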

[5] = NCI Yeast Anticancer Drug Screen. Data for the bub3 strain (AID 167); details: S. cerevisiae bub3 mutant strain, at 50.0 µM, hits give high values
Method in brief: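 Inhibition values come from growth of compound-treated mutant yeast normalised to vehicle-treated controls.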

[6] = NCI Yeast Anticancer Drug Screen. Data for the mlh1 rad18 strain (AID 175); details: S. cerevisiae mlh1 rad18 strain growth inhibition; at 50.0 µM; hits give high values
Method in brief: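 Steps: expose repair-defective yeast to compound; measure growth; express inhibition against vehicle-treated controls.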

SMILES	growth inhibition [1]	growth inhibition [2]	growth inhibition [3]	growth inhibition [4]	growth inhibition [5]	growth inhibition [6]
Cc1ccc(S(=O)(=O)N(N)CCC#N)cc1	7.3%	4.55%	14.8%	-24.1%	-10.1%	14.6%
CCOC(=O)Cc1nnc2n(-c3ccccc3)c(=O)c3ccccc3n12	-23.6%	-15.3%	-21.7%	11.8%	-21.9%	-74.2%
CC(=O)OC/C=C(\C)CCC=C(C)C	-21.6%	-23.4%	-12.2%	-6.65%	-0.55%	-5.15%
N=c1ccn(CC(O)COc2ccccc2)cc1 (centres undefined)	-11.8%	-13.8%	-5.95%	10.6%	2.75%	9.55%
NNC(=O)C(=O)N/N=C(\CCC(=O)Nc1ccc(Cl)cc1)Cc1nc2ccccc2s1	28.2%	28.2%	30.4%	9.65%	12.3%	36.2%
COC(=O)C(Cc1nc2ccc(Cl)cc2[nH]c1=O)C(=O)C(=O)Nc1cc(C)ccc1C (centres undefined)	-19.2%	4.85%	-33%	-35.6%	-26.4%	14.5%
COc1ccc(OC)c2cc3c(cc12)C(=O)c1ccccc1C3=O	10.6%	70.2% (active)	25.2%	90.7% (active)	94.6% (active)	46.9%
Cc1cc(O)oc(=O)c1	-7.7%	-15.1%	-7.2%	-44.4%	1.85%	-4.85%
CC(=O)N[C@@H]1CCC[C@H](NC(C)=O)C1	-9.75%	-44.4%	-12.7%	-17.1%	12.7%	-23.9%
Clc1ccccc1C=Nc1ccccc1	31.2%	11.9%	30.7%	20.6%	24.7%	34%
O=C(Cc1ccccc1)c1ccc(N2CCOCC2)cc1	21.5%	-19.2%	11.5%	13.2%	26.1%	25.7%
CC(O)/C=C/C(CCC(C)CO)C(C)C (centres undefined)	-17%	-27.6%	-26%	-10.2%	-25.9%	-16%
CN(C)CCC(C(=O)C(C)(C)C)c1ccccn1 (centres undefined)	-7.2%	-9.2%	-5.65%	-19.4%	-16.9%	-0.6%
CCCCCCCCCCCCCCCCCCCCCCC	-30.4%	-15.1%	-21.9%	4.8%	-17.2%	-18.4%
COc1cc(CNC(=S)CCCCCCCCCCC(C)C)ccc1O	-20.1%	-23.6%	-4.5%	-26.4%	15.2%	-21.4%
CCOc1ccc2nc(NC(=O)CC(C)=O)sc2c1	-17.6%	-22%	-4.3%	7.6%	-17.9%	7.35%
COc1cccc(CNc2ncnc3nc[nH]c23)c1	16.5%	1.85%	14.7%	4%	-3.85%	24.6%
CC12CCC(c3cn[nH]c31)C2(C)C (centres undefined)	16.1%	20.8%	19.9%	-6.6%	-0.35%	0.7%
N#CC1CC12c1ccccc1C(=O)c1ccccc12 (centres undefined)	-1.9%	0.25%	0.8%	-16.1%	-21.4%	-4.75%
CCN(CC)CCOCCN(CC)CC	4.15%	-2.2%	-5.25%	-44.8%	0.1%	9.55%

SMILES	growth inhibition [1]	growth inhibition [2]	growth inhibition [3]	growth inhibition [4]	growth inhibition [5]	growth inhibition [6]
C1CCC2(CCC34CCCCC3CCCC4)CCCCC2C1 (centres undefined)	99.5% (active)	99.7% (active)	99.5% (active)	99.3% (active)	99.5% (active)	98.2% (active)
CCOC(=O)NN(C(=O)OCC)C(C(=O)C1=CCCCC1)N(NC(=O)OCC)C(=O)OCC	-9.95%	-1.15%	4.5%	0.2%	0.3%	-2.85%
CCN(CC)CCCC(C)NC(=O)c1ccc2c(c1O)C(=O)c1ccccc1C2=O (centres undefined)	64%	-7.75%	65.6%	58.5%	30.1%	84.6% (active)
COc1cc(Nc2nc3cc(C(F)(F)F)ccc3nc2-c2ccccc2)cc(OC)c1OC	15.4%	-4.8%	-26.4%	-11.8%	-10.4%	-23.9%
COC(=O)C1(C(=O)OC)C2CCCCC21 (centres undefined)	4.65%	9.3%	-6.6%	12.8%	-13.9%	7.1%
CCOC(=O)CCCCC(N)=O	-4.3%	-7.6%	-15.7%	1.15%	11.4%	2.7%
O=C1CC(=O)N(c2ccccc2)N1	35.2%	7.45%	45%	19.9%	35.1%	16.9%
COC(=N)CC(=O)C(C)(C)C	-6.4%	-15.9%	-13.7%	-9.65%	-6.25%	-7.2%
CC(=O)OC(C)c1cc2c(s1)C(=O)c1scc(C(C)OC(C)=O)c1C2=O (centres undefined)	90.8% (active)	93.4% (active)	92.5% (active)	91.9% (active)	91.7% (active)	91.3% (active)
CCCCCCC1OCC(C)([N+](=O)[O-])CO1 (centres undefined)	13.9%	-8.8%	-1.1%	-28.8%	-12.6%	5.65%
COC1OC(C(C)O)C2OC(C)(C)OC12 (centres undefined)	40.5%	29.1%	32.2%	1.5%	18.9%	13.3%
Cc1ccc2sc3nc4ccccc4nc3c2c1	12.1%	3.5%	-1.95%	-4.25%	5.8%	-1.25%
CC(=O)n1c(N)nc2ccccc21	21.3%	-2.85%	6.95%	3.4%	1.45%	28.8%
C=CC[N+]12CC=C3COC(=O)C(C)(O)C(C)(O)C(C)C(=O)OC(CC1)C32 (centres undefined)	0.4%	-0.2%	0.4%	-25.9%	-3.55%	-5.65%
CCOC(=O)C(Cc1c[nH]c2ccccc12)NC(=O)C1(O)C(O)C2(CC)C=CCN3CCC4(c5cc(C6(C(=O)OC)CC7CC(CC)CN(CCc8c6[nH]c6ccccc86)C7)c(OC)cc5N(C)C14)C32 (centres undefined)	20.8%	20.2%	7.75%	32.4%	17%	6.2%
CC(=O)Oc1cc(Cl)c(Cl)cc1Cl	19.9%	29.9%	-5.65%	-30.4%	-16.4%	-2.1%
COCCOCc1nc(C#N)c(N)o1	-6.6%	2.6%	-36%	13.8%	-24%	-66.2%
Cn1c2c(c3ccccc31)=NN1CCN=C1N=2	11.2%	-2.95%	-0.15%	-28.2%	17.2%	4%
O=C1CS(=O)(=O)CN1c1ccc(Cl)c(Cl)c1	-17.4%	-3.35%	-7.65%	6%	7%	3.6%
